{"source": "ChEMBL document CHEMBL5308504", "about": "“Tm Shift (DSF) assay results for EUbOPEN Chemogenomics Library” (2023)", "note": "“And” between values parts separate entries of the source, which are not always exact repeats. Identical values can stand only once."}
{"target": "Bromodomain-containing protein 4 (Homo sapiens) (UniProt O60885)", "details": "Compound concentration 20.0 uM, Protein concentration 2.0 uM, Result type QC Liability"}
{"compound": "c1ccc2c(-c3coc4cc(-c5ccc(N6CCNCC6)cc5)cnc34)ccnc2c1", "ΔTm": "-1.89 °C"}
{"compound": "Cc1cc(=O)oc2cc(NC(=O)[C@H](Cc3ccc(I)cc3)NC(=O)[C@H]3N[C@@H]4CC[C@H]3C4)ccc12", "ΔTm": "-0.26 °C"}
{"compound": "Cc1cc([N+](=O)[O-])c(NS(=O)(=O)c2cccc(C(=O)O)c2)cc1-c1cccnc1", "ΔTm": "-0.44 °C"}
{"compound": "COc1cc(-c2cc3ncccc3c(OC[C@H]3CNC(=O)C3)n2)cc(OC)c1OC1CCOCC1", "ΔTm": "-1.76 °C"}
{"compound": "O=C(O)CCC/C=C\\C[C@@H]1[C@@H](/C=C/[C@@H](O)COc2cccc(C(F)(F)F)c2)[C@H](O)C[C@@H]1O", "ΔTm": "-0.49 °C"}
{"compound": "CC(C)C[C@H](NC(=O)[C@@H](O)[C@H](N)Cc1ccccc1)C(=O)O", "ΔTm": "-0.66 °C"}
{"compound": "COCCCS(=O)(=O)c1cc(C)c(-c2ccc(F)c3c2CC[C@H]3Oc2ccc3c(c2)OC[C@H]3CC(=O)O)c(C)c1", "ΔTm": "-0.25 °C"}
{"compound": "CP(C)(=O)c1ccc(CNC(=O)C2CCN(S(=O)(=O)c3cc(Cl)cc(Cl)c3)CC2)cc1", "ΔTm": "-2.43 °C"}
{"compound": "CN(C)C(=O)Cn1cc(-c2nc([C@@](C)(c3ccc(-c4cnc(N)nc4)cc3)C3CC3)no2)cn1", "ΔTm": "-1.9 °C"}
{"compound": "CSc1ccc(C(=O)/C=C/c2cc(C)c(OC(C)(C)C(=O)O)c(C)c2)cc1", "ΔTm": "-3.49 °C"}
{"compound": "CCn1c(CNC(=O)c2ncc(C)nc2N)[n+](CC)c2ccc(C(=O)N(C)CCN(C)C)cc21", "ΔTm": "-1.53 °C"}
{"compound": "CNC(=O)c1cccc(-c2ccc3c(N4CCOC[C@@H]4C)nc(N4CCOC[C@@H]4C)nc3n2)c1", "ΔTm": "-1.42 °C"}
{"compound": "CC1CCN(C(=O)[C@H](CCn2cccc2C#N)NS(=O)(=O)c2cccc3[nH]ccc23)CC1", "ΔTm": "0.4 °C"}
{"compound": "O=C(Nc1cccc(C(F)(F)F)c1)c1cccc(-n2cc(-c3ccco3)nn2)c1", "ΔTm": "-12.8 °C"}
{"compound": "CC(=O)Nc1ncc(CN2CCC[C@H](Cc3cc(C)nc(C)c3)C2)s1", "ΔTm": "0.62 °C"}
{"compound": "CN(C(=O)c1cnn2cccnc12)c1cc2c(cc1N1CCOCC1)C(=O)N(C[C@@H](F)C(C)(C)O)C2", "ΔTm": "0.93 °C"}
{"compound": "CC(C)c1nc2c(c3c1[C@H](c1ccc(C(F)(F)F)cc1)OC31CCOCC1)[C@H](O)CC(C)(C)C2", "ΔTm": "-0.03 °C"}
{"compound": "N#CC[C@H](C1CCCC1)n1cc(-c2ncnc3[nH]ccc23)cn1", "ΔTm": "-0.65 °C"}
{"compound": "NC(=O)C1CCCc2c1[nH]c1ccc(Cl)cc21", "note": "(centres undefined)", "ΔTm": "-1.42 °C"}
{"compound": "CC(C)(O)[C@H](F)CN1Cc2cc(NC(=O)c3cnn4cccnc34)c(N3CCOCC3)cc2C1=O", "ΔTm": "-0.35 °C"}
{"compound": "Clc1ccccc1C(c1ccccc1)(c1ccccc1)n1ccnc1", "ΔTm": "-5.6 °C"}
{"compound": "COc1cc(-c2cc3ncccc3c(O[C@H](C)[C@H]3CNC(=O)C3)n2)cc(OC)c1OC", "ΔTm": "-1.66 °C and 1.15 °C"}
{"compound": "COc1cc(O)c(C(CC(=O)N2C[C@H](C)C[C@H](C)C2)c2ccc3c(c2)OCO3)c(OC)c1", "note": "(some centres undefined)", "ΔTm": "0.54 °C"}
{"compound": "CC(C)c1cnc(NC(=O)Cc2ccccc2)s1", "ΔTm": "-1.14 °C"}
